High-throughput results (PubChem BioAssay)
LYPLA2 counter = LYPLA2 inhibitors, primary screen, counter-screen for PME1 inhibitor project, biochemical, fluorescence polarization, FP-Rh probe ABPP. Acyl-protein thioesterase 2 (Homo sapiens), O95372. recombinant LYPLA2. inhibition, % at 5.9 µM. hit rate 0.38% among 320,000;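 active = inhibition above the screen-wide mean plus 3 SD, limit set per campaign, cut at about 26% in these data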;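 note: 0% = LYPLA2 with DMSO and 100% = wells lacking LYPLA2 enzyme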
Target sequence (O95372 whole entry, looked up): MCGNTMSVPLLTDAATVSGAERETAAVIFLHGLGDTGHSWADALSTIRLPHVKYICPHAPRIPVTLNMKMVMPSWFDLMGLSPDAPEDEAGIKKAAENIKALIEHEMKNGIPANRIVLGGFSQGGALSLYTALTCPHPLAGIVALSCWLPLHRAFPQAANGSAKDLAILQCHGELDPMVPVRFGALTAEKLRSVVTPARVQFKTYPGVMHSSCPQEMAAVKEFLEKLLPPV
Fam108B counter = mouse Fam108B serine hydrolase inhibitors, primary screen, counter-screen for RBBP9 inhibitor project, biochemical, fluorescence polarization | recombinant Fam108B, FP-Rh probe fluorescence polarization | inhibition, % at 9.51 µM | hit rate 0.33% among 300,000 | AID 1947, 2009;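 active = inhibition above the screen mean inhibition plus 3 SD, computed separately per campaign, cut at about 18% in these data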;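 note: inhibitors lower polarization as less probe binds the enzyme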
PAD4 inh = human PAD4 inhibitors, primary screen, biochemical, fluorescence polarization, 1536-well format; Protein-arginine deiminase type-4 (Homo sapiens), Q9UM07; recombinant PAD4, RCA probe fluorescence polarization; inhibition, % at 6.36 µM; hit rate 0.41% among 330,000; AID 485272, 2010;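 active = percent inhibition above a cutoff equal to the mean of all tested compounds plus 3 SD, cut at about 15% in these data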;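 note: 0% = PAD4 with RCA probe and DMSO and 100% = probe without PAD4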
GSTO1 inh = inhibitors of recombinant GSTO1, primary screen, counter-screen for RBBP9 inhibitor project, biochemical, fluorescence polarization; hit rate 1.1% among 300,000; inhibition, % at 5.96 µM; activity-based probe fluorescence polarization; AID 1974, 2009;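 active = inhibition above the campaign mean inhibition plus 3 SD, cut at about 35% in these data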;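 note: 0% = GSTO1-1 with DMSO and 100% = wells lacking GSTO1-1 enzyme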
PME-1 primary = PME-1 inhibitors via competitive probe labeling, primary screen, biochemical, fluorescence polarization, FP-Rh probe, HTS. Protein phosphatase methylesterase 1 (Homo sapiens), Q9Y570. recombinant PME-1. inhibition, % at 5.9 µM. hit rate 0.53% among 320,000;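 active = inhibition above the campaign mean of all compounds plus 3 SD, cut at about 26% in these data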;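 note: competitive labeling of PME-1 active site by serine hydrolase directed probe; 0% = PME-1 with DMSO and 100% = wells lacking PME-1 enzyme; inhibitors block probe labeling so polarization falls and inhibition rises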
LYPLA1 counter = LYPLA1 inhibitors, primary screen, counter-screen for PME1 inhibitor project, biochemical, fluorescence polarization, FP-Rh probe ABPP | Acyl-protein thioesterase 1 (Homo sapiens), O75608 | recombinant LYPLA1 | inhibition, % at 5.9 µM | hit rate 0.16% among 320,000 | AID 2174, 2009;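 active = inhibition above the mean of all tested compounds plus 3 SD, set per campaign, cut at about 14% in these data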;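 note: inhibitors block serine hydrolase probe labeling of LYPLA1 so polarization falls; 0% = enzyme with DMSO and 100% = wells lacking LYPLA1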
Target sequence (O75608 whole entry, looked up): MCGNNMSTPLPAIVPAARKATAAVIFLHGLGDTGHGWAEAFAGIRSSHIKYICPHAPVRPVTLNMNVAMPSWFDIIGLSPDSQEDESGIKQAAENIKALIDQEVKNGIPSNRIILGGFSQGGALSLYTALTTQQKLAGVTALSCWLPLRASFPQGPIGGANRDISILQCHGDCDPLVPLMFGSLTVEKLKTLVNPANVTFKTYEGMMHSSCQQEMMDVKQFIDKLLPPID
LYPLA2 conf = LYPLA2 inhibitors, retest, confirmation, counter-screen for PME1 inhibitor project, biochemical, fluorescence polarization, FP-Rh probe ABPP; hit rate 72% among 1,100; inhibition, % at 5.9 µM; recombinant LYPLA2; shares compounds with LYPLA2 counter;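 active = mean inhibition across replicates above the hit cutoff set in the primary screen, cut at about 26% in these data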;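 note: blocked labeling of the enzyme by serine hydrolase FP-Rh probe lowers polarization; 0% = enzyme with DMSO and 100% = wells lacking LYPLA2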
LYPLA2 ABPP = LYPLA2 inhibitors in proteome, late-stage follow-up, gel-based competitive ABPP, fluorescence, assay provider | inhibition, % at 20 µM | rhLYPLA2 in mouse brain proteome, gel ABPP FP-Rh | hit rate 30% among 150 | shares compounds with LYPLA2 counter;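 active = inhibition of LYPLA2 enzyme probe labeling above about 50%, limit read from the data; inactive = inhibition below that limit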;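 note: loss of FP-Rh probe labeling of the LYPLA2 gel band measured as band density; 0% = DMSO only control band and 100% = blank gel background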
Active calls of the source: *; . = no result given. Only some compounds are listed: those with a hit (about 1.8% of all), similar ones and a draw of the others.

SMILES | LYPLA2 counter | Fam108B counter | PAD4 inh | GSTO1 inh | PME-1 primary | LYPLA1 counter | LYPLA2 conf | others
Cc1nnc(N/N=C/c2ccc([N+](=O)[O-])cc2)n1N | -1 | 3 | 5 | -1 | -1 | 1 | .
CCOC(=O)C1(C)/C(=N/Nc2ccc(S(N)(=O)=O)cc2)C(=O)C(=O)N1c1ccccc1 (centres undefined) | -2 | 1 | -11 | 9 | -5 | -4 | .
COc1ccc(N2CCN(C(=O)c3cc4cc(Cl)ccc4[nH]3)CC2)cc1 | 37* | 8 | 5 | 7 | 0 | 5 | 50*
O=C(OCC(=O)N1CCN(Cc2ccccc2)CC1)c1cc(Cl)ccc1[N+](=O)[O-] | 39* | . | 2 | . | 2 | 9 | 40*
N#C/C(=C\N1CCN(Cc2ccc3c(c2)OCO3)CC1)c1nc2ccccc2s1 | 50* | -7 | -7 | -7 | -10 | 11 | 53* | LYPLA2 ABPP=40
Cc1ccc(S(=O)(=O)CCC(=O)OCC(=O)N(Cc2ccccc2)C(C)C)cc1 | 2 | 3 | 1 | 3 | -4 | 1 | .
CCOC(=O)C1=C(C)N=c2s/c(=C\c3ccc(OCC(=O)O)cc3)c(=O)n2C1c1ccccc1OC (centres undefined) | -12 | -5 | 5 | -7 | -7 | -9 | .
CN(C)c1ccc(-c2noc(C3CCN(S(=O)(=O)c4ccc(C(=O)O)cc4)CC3)n2)cc1 | 30* | -2 | -1 | 2 | 0 | 5 | 29*
CC1(C)Cc2c(c(-c3ccccc3)[nH]c(=O)c2C#N)CS1 | -2 | 2 | 1 | -2 | -5 | -3 | .
Nc1nn(-c2ccccc2)c(N)c1N=Nc1ccccc1F | -2 | 4 | -1 | -2 | 7 | 1 | .
CN(CC(=O)Nc1cccc(F)c1)C(=O)c1cc(-c2ccco2)nc2ccccc12 | -4 | 5 | -7 | 22 | -6 | -5 | .
Cc1ccc(Cl)cc1N1CCN(C(=O)CCCn2c(=O)c3cccn3c3cccnc32)CC1 | 38* | -10 | 5 | 1 | 3 | 7 | 34*
COc1ccc2c(c1)C(=O)[C@@H](O)[C@H](c1ccc(OC)c(Br)c1)O2 | 70* | -5 | 2 | 4 | 1 | 2 | 70* | LYPLA2 ABPP=63*
COc1ccc(NS(=O)(=O)c2cccc(N/C(=N\S(=O)(=O)c3ccccc3)c3ccc(F)cc3)c2)cc1 | -37 | -13 | -1 | -2 | -18 | -14 | .
O=C(NCCC1=CCCCC1)C1CCN(S(=O)(=O)c2ccccc2)CC1 | 28* | 1 | -1 | 12 | 24 | 0 | 0
Cc1ccc(N=Cc2ccc(N(C)C)cc2)cc1 | 6 | -3 | -1 | 6 | -4 | 3 | .
NC(=O)c1coc(-c2ccccc2)n1 | -1 | 2 | -1 | 8 | 1 | -3 | .
O=C1N=C(c2ccccc2)S/C1=C\c1cccs1 | -1 | 4 | 3 | 7 | 5 | -2 | .
COc1cccc(N2CCN(C(=O)C3CCN(S(=O)(=O)c4ccc5c(c4)CC(C)N5C(C)=O)CC3)CC2)c1 (centres undefined) | 40* | -4 | -5 | 4 | -2 | 1 | 49*
CCOC(=O)c1cc(-c2ccccc2C)n(CC2CC(c3cccc([N+](=O)[O-])c3)=NO2)n1 (centres undefined) | 0 | 0 | -2 | 2 | 13 | -3 | .
CC(CCC(C)C)=NNC(=S)Nc1cc(S(=O)(=O)N2CCOCC2)ccc1N1CCOCC1 | . | . | . | . | . | . | . | LYPLA2 ABPP=60*
